Data on 59 compounds can be found in PubChem BioAssay AID720706 (Broad Institute, 2013).

Screen size: about 350,000 compounds; about 5,500 (1.6%) were called active.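 How the source made its calls: active means significant combined selectivity score with lowered wild-type GFP, culture density cut under 30%, mutant RFP and density less affected; inactive means any of these conditions unmet.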 For the sample, actives were picked, then their nearest neighbours and some compounds at random.

The assay in a line: reduced GFP signal of wild-type E. coli, primary screen, bacterial rRNA inhibitor project, GFP/RFP fluorescence, OD600, single point (AID 720706). The following applies: E. coli WT GFP vs humanized-ribosome RFP mutants, 24 h; GFP signal change (wild-type ribosome): stronger effect = lower value, DMSO median 0, no signal -100; OD600 change: measured here: OD600 growth, DMSO median 0, no signal -100; RFP signal change: measured here: RFP humanized mutant strains, DMSO median 0, no signal -100, concentration not given here.
Take `Cc1noc(C)c1S(=O)(=O)Nc1ccc2c(c1)CC(=O)N([C@@H](C)CO)C[C@H](C)[C@H](CN(C)C(=O)Nc1cccc3ccccc13)O2`: the GFP signal change (wild-type ribosome) was -2.17% (inactive), the OD600 change was -1.79% and the RFP signal change was 1.2%.
The matching figures for `O=C(CC1CC1)N1[C@@H](CO)[C@H](c2ccccc2)C12CN(Cc1cccnc1)C2`: 1.16% (inactive), -2.09% and 1.37%.
The matching figures for `O=C(C[C@H]1C[C@H]2c3cc(NC(=O)Nc4ccc(C(F)(F)F)cc4)ccc3O[C@H]2[C@@H](CO)O1)NCc1cccnc1`: 3.1% (inactive), 2.56% and -0.972%.
The matching figures for `O=C(CC1CC1)N1[C@@H](CO)[C@@H](c2ccccc2)C12CN(S(=O)(=O)c1ccccc1)C2`: -0.794% (inactive), 0.08% and 4.17%.
Regarding `CN1c2ccc([N+](=O)[O-])cc2C(C)(C)C12C=Cc1cc(C(=O)O)ccc1O2` (configuration not stated), the GFP signal change (wild-type ribosome) was -34.2% (active), the OD600 change was -21.4% and the RFP signal change was -10.7%.
Turning to `C[C@H](O)C#Cc1ccc2c(c1)O[C@H](CN(C)Cc1cccnc1)[C@@H](C)CN([C@H](C)CO)S2(=O)=O`, the GFP signal change (wild-type ribosome) is -1.81% (inactive), the OD600 change was 5.84% and the RFP signal change was -2.32%.
The matching figures for `C[C@@H]1CCCCO[C@@H](CN(C)Cc2ccc(C(=O)Nc3ccccc3N)cc2)[C@H](C)CN([C@H](C)CO)C(=O)c2cc(N(C)C)ccc2O1`: 0.759% (inactive), 1.41% and -1.39%.
The matching figures for `C[C@H](CO)N1C[C@H](C)[C@H](CN(C)Cc2ccc(C(=O)Nc3ccccc3N)cc2)Oc2ccc(NS(C)(=O)=O)cc2C1=O`: 5.88% (inactive), 6.32% and 0.92%.
The matching figures for `CCOC(=O)CSC1=C(C#N)C(c2ccco2)C(C(=O)OCc2ccccc2)=C(C)N1` (configuration not stated): -26.5% (active), -14.3% and -3.21%.
As to `C[C@@H]1CN(C)C(=O)c2cc([N+](=O)[O-])ccc2O[C@@H]1CN(C)C(=O)OC(C)(C)C`, the GFP signal change (wild-type ribosome) is -2.71% (inactive), the OD600 change was 7.21% and the RFP signal change is -0.0835%.
`O=C(NCCc1ccccc1)c1c[nH]c2ccc(F)cc2c1=O`: the GFP signal change (wild-type ribosome) is -31.8% (active), the OD600 change amounted to -19.6% and the RFP signal change turned out to be -3.4%.
Consider `C[C@H]1CCCCO[C@H](CN(C)S(=O)(=O)c2ccc(Cl)cc2)[C@@H](C)CN([C@@H](C)CO)C(=O)c2cc(NC(=O)Nc3ccc4c(c3)OCO4)ccc2O1`, for which the GFP signal change (wild-type ribosome) was 2.33% (inactive), the OD600 change is 1.85% and the RFP signal change was determined as -3.19%.
The matching figures for `COC(=O)C[C@@H]1C[C@H]2c3cc(NC(=O)NC4CCCC4)ccc3O[C@H]2[C@H](CO)O1`: -0.054% (inactive), -2.88% and 1.29%.
The matching figures for `COc1cccc(-c2noc(C3CCCN(C(=O)c4ccc(F)cc4)C3)n2)c1` (configuration not stated): -16% (inactive), -14.3% and 1.71%.
The matching figures for `O=C(c1ccccn1)N1CC(=O)N2[C@H](CO)[C@H](c3ccc(C#CCc4ccccc4)cc3)[C@H]2C1`: 1.93% (inactive), -4.41% and -3.49%.
As to `CCCNC(=O)N(C)C[C@H]1Oc2ncc(-c3ccccc3F)cc2C(=O)N([C@@H](C)CO)C[C@H]1C`, the GFP signal change (wild-type ribosome) was -0.164% (inactive), the OD600 change was 9.97% and the RFP signal change came out at 0.69%.
`CCN(CC)S(=O)(=O)c1cc(C(=O)Nc2cc(S(=O)(=O)N3CCOCC3)ccc2N2CCCC2)ccc1F`: the GFP signal change (wild-type ribosome) is -10.4% (inactive), the OD600 change is -14.8% and the RFP signal change was 1.19%.
Regarding `CN(C)CC(=O)N1[C@H](C#N)[C@H](c2ccccc2-c2cccc(C(=O)N(C)C)c2)[C@@H]1CO`, the GFP signal change (wild-type ribosome) is 3.14% (inactive), the OD600 change was 9.94% and the RFP signal change is -2.26%.
On to `O=S(=O)(NC[C@H]1[C@H](c2ccccc2)[C@H](CO)N1CC1CC1)c1ccccc1`, for which the GFP signal change (wild-type ribosome) was -3.76% (inactive), the OD600 change was -2.41% and the RFP signal change was -1.76%.
The matching figures for `S=C(c1ccc(-c2ccccc2)o1)N1CCCCC1`: -28.2% (active), -14.7% and -0.16%.
The matching figures for `S=C(NCc1ccco1)Nc1ccc2c(c1)OCCO2`: 9.78% (inactive), 8.22% and -0.482%.
Take `Cc1n[nH]c(=O)nc1N/N=C/c1cccs1`: the GFP signal change (wild-type ribosome) was 12.5% (inactive), the OD600 change worked out at -10.6% and the RFP signal change was 3.52%.
For `C[C@H](CO)N1C[C@H](C)[C@@H](CN(C)C(=O)Nc2cccc(F)c2)OCc2ccccc2-c2ccccc2C1=O`, the GFP signal change (wild-type ribosome) is -0.679% (inactive), the OD600 change came to -1.43% and the RFP signal change is 0.291%.
The matching figures for `Cc1onc(-c2ccccc2Cl)c1C(=O)OCc1nnc(-c2ccccc2)o1`: -1.78% (inactive), -40.3% and -4.01%.
The matching figures for `CC1CCN(C(=O)CCNC(=O)c2ccccc2)CC1`: 9.31% (inactive), 16.3% and -0.0995%.
The matching figures for `O=C(NCC[C@@H]1CC[C@@H](NC(=O)c2ccccc2F)[C@H](CO)O1)c1ccc2c(c1)OCO2`: 0.211% (inactive), 0.175% and -1.31%.
As to `CCCS(=O)(=O)N1CCC(CCOc2ccccc2)(C(=O)OCC)CC1`, the GFP signal change (wild-type ribosome) was -17.9% (inactive), the OD600 change was -32.1% and the RFP signal change amounted to -4.54%.
As for `O=C(NCCc1c[nH]c2ccccc12)c1cc2ccccc2oc1=O`, the GFP signal change (wild-type ribosome) is -5% (inactive), the OD600 change was 0.635% and the RFP signal change amounted to -0.892%.
Consider `O=C(COc1ccc(Cl)cc1Cl)N/N=C/c1ccccn1`, for which the GFP signal change (wild-type ribosome) was -7.74% (inactive), the OD600 change amounted to -28.8% and the RFP signal change is 0.0022%.
On to `Cn1nc(-c2ccc(Cl)cc2)c2cc(C(=O)NCc3ccco3)sc21`, for which the GFP signal change (wild-type ribosome) is -29.9% (inactive), the OD600 change amounted to -25.9% and the RFP signal change was -16.6%.
The matching figures for `C=C(C)CSc1nc(N)c2c3c(sc2n1)CCC3`: -39.8% (active), -31.8% and -10.7%.
On to `CCCNC(=O)N1CC2(C1)[C@H](c1ccccc1)[C@@H](CO)N2C(=O)C1CC1`, for which the GFP signal change (wild-type ribosome) was 2.01% (inactive), the OD600 change is 4.92% and the RFP signal change was determined as -0.981%.
Take `C[C@@H](C(=O)N(C)C[C@H]1OCc2ccccc2-c2c(n(C)c3ccccc23)C(=O)N([C@@H](C)CO)C[C@@H]1C)c1ccccc1`: the GFP signal change (wild-type ribosome) was -2.7% (inactive), the OD600 change is -4.37% and the RFP signal change came out at 3.17%.
The matching figures for `O=C(Cn1cc(/C=N/NC(=O)c2cccc(C(F)(F)F)c2)c2ccccc21)Nc1ccc(F)cc1`: -1.48% (inactive), -0.221% and -3.15%.
The matching figures for `CCOc1ccc2nc(N(CCN(C)C)C(=O)c3ccc4ccccc4c3)sc2c1`: -29.3% (active), -1.85% and 4.17%.
The matching figures for `COc1cccc(CNC(=O)[C@@H]2[C@@H](CO)[C@@H]3Cn4c(ccc(-c5ccncc5)c4=O)[C@H]2N3C(C)=O)c1`: 2.73% (inactive), -2.66% and -0.658%.
In the case of `COc1cc(F)c(C2=CC(=O)CC(C)(C)C2)cc1F`, the GFP signal change (wild-type ribosome) is -21.1% (active), the OD600 change was -16.7% and the RFP signal change was 2.19%.
With `CO[C@@H]1CN(C)C(=O)c2cc(NC(=O)Nc3ccc4c(c3)OCO4)ccc2OC[C@@H](C)NC[C@@H]1C`, the GFP signal change (wild-type ribosome) was 4.25% (inactive), the OD600 change is 10.8% and the RFP signal change was determined as -0.511%.
The matching figures for `O=C(Nc1cccc(-n2cnnn2)c1)c1cccnc1`: 1.1% (inactive), 2.52% and 0.952%.
The matching figures for `CNC[C@H]1OCCCC[C@@H](C)Oc2ccc(NS(=O)(=O)c3ccc(F)cc3)cc2C(=O)N([C@H](C)CO)C[C@H]1C`: 2.84% (inactive), 7.37% and -0.102%.
The matching figures for `COc1ccc(-c2ccc3c(c2)[C@H]2[C@H](CCN2C(=O)C2CCOCC2)[C@H](CO)N3C)cc1`: -4.42% (inactive), -4.78% and -1.56%.
For the compound `CN1CCN(CCNC(=O)Nc2ccc([N+](=O)[O-])cc2)CC1`, the GFP signal change (wild-type ribosome) was 3.04% (inactive), the OD600 change is -6.09% and the RFP signal change was -2.6%.
The matching figures for `COC(=O)c1c(C)oc(C)c1S(=O)(=O)Nc1ccc(C(C)C)cc1`: -28.4% (active), -12.4% and -2.19%.
The matching figures for `COC(=O)c1c(C)cc(O)c(C)c1O`: -0.355% (inactive), 5.33% and 0.38%.
The matching figures for `C[C@@H]1CN([C@H](C)CO)C(=O)c2cc(C#CCN(C)C)cnc2O[C@H]1CN(C)C(=O)NC1CCCC1`: 3.54% (inactive), 11.4% and -1.39%.
Consider `C[C@H](CO)N1C[C@H](C)[C@H](CN(C)S(C)(=O)=O)Oc2ncc(C3=CCCC3)cc2C1=O`, for which the GFP signal change (wild-type ribosome) was 4.58% (inactive), the OD600 change was determined as 6.67% and the RFP signal change was -1.55%.
The matching figures for `CC(NC(=O)c1ccco1)c1ccc2c(c1)OCO2` (configuration not stated): -0.41% (inactive), 4.91% and -2.06%.
In the case of `CC(C)NC(=O)NCC[C@H]1CC[C@@H](NS(=O)(=O)c2ccc(Oc3ccccc3)cc2)[C@@H](CO)O1`, the GFP signal change (wild-type ribosome) was -0.321% (inactive), the OD600 change is -25.1% and the RFP signal change worked out at -2%.
On to `Cc1ccccc1-n1nnnc1SCCCC(=O)c1ccc(F)cc1`, for which the GFP signal change (wild-type ribosome) is -23.1% (active), the OD600 change is -14.2% and the RFP signal change was -2.44%.
As to `COc1ccc(NC(=O)Nc2ccc3c(c2)C(=O)N([C@H](C)CO)C[C@@H](C)[C@H](CN(C)CC2CCCCC2)OCCCC[C@@H](C)O3)cc1`, the GFP signal change (wild-type ribosome) is 2.06% (inactive), the OD600 change was -1.06% and the RFP signal change was determined as 2.56%.
The matching figures for `CNC(=O)c1cccc2nc3ccccc3nc12`: -23.6% (active), -17.7% and -6.61%.
The matching figures for `O=C(C[C@H]1CC[C@H]2[C@@H](COC[C@@H](O)CN2S(=O)(=O)c2ccc(Cl)cc2)O1)NCCN1CCCCC1`: 0.039% (inactive), 1.47% and -0.478%.
The matching figures for `O=C(Cc1ccc(Cl)cc1)c1ccccc1`: 3.35% (inactive), 2.91% and -5.05%.
Turning to `COc1ccc(CCNc2ncnc3c2nnn3Cc2ccccc2)cc1`, the GFP signal change (wild-type ribosome) was 4.94% (inactive), the OD600 change stood at 7.23% and the RFP signal change is -1.23%.
For the compound `CC(CNC(=O)Cn1cnc2c(OCc3ccccc3)ncnc21)c1ccccc1` (configuration not stated), the GFP signal change (wild-type ribosome) is 8.65% (inactive), the OD600 change was 14.8% and the RFP signal change is 2.69%.
As to `C[C@H](O)C#Cc1ccc([C@H]2[C@H](CO)N3CCCCN(C(=O)c4ccc(F)cc4)C[C@@H]23)cc1`, the GFP signal change (wild-type ribosome) was 4.08% (inactive), the OD600 change came out at 14.8% and the RFP signal change was 0.514%.
The matching figures for `CCOC(=O)C1(CCOc2ccccc2)CCN(Cc2ccc(C#CCCO)cc2)CC1`: 2.81% (inactive), -4.44% and -0.935%.
`COc1ccc(N2CCN(C(=O)CCSCc3ccccc3F)CC2)cc1`: the GFP signal change (wild-type ribosome) was -33% (active), the OD600 change was -17.7% and the RFP signal change is -1.41%.
On to `COc1ccc(C2=NN(C(=O)c3ccccc3C(=O)O)C(c3ccccc3O)C2)cc1` (configuration not stated), for which the GFP signal change (wild-type ribosome) is -9.01% (inactive), the OD600 change was -19.6% and the RFP signal change came to -2.39%.
